Assay results: publication PMC5540273 (PLoS ONE, 2017)
pKd: −log10 of the molar value.

Test system: T1, PKAC-alpha
T1 construct: gene PRKACA
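Further: kd values determined as follow-up on hits from a single-replicate KINOMEscan panel screen.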

Q: How did the pKd turn out when O=S(=O)(c1ccc(-c2ccnc3[nH]ccc23)cc1)N1CCCC1 [GSK846226] was run?
A: 6.59

Q: Fc1cc(Cl)ccc1Nc1ccnc2cc(-c3ccc(CN4CCCCC4)o3)ccc12 [GW560116] was tested. Which pKd did it give?
A: < 5.00

Q: How did the pKd turn out when CCn1c(-c2ccccn2)nc2cnccc21 [SB-736398] was run?
A: < 5.00

Q: With CCCc1ccc(S(=O)(=O)NC2CCN(c3ccnc(Nc4ccc(F)cc4)n3)C2)cc1 (centres unmarked) [GSK1379715] as the molecule, how does the pKd read?
A: < 5.00

Test system: PLK4

Q: With COc1cc2ncnc(Nc3ccc4nc(-c5ccccc5)[nH]c4c3)c2cc1OC.Cl [GW282450] as the molecule, how does the pKd read?
A: 5.80

Q: With COc1ccccc1CNC(=O)c1cc(C(=O)c2ccccc2C)c[nH]1 [GSK364507] as the molecule, how does the pKd read?
A: < 5.00

Q: Nc1ncnc2[nH]c(-c3ccccc3)nc12 [AH5015] was tested. Which pKd did it give?
A: < 5.00

Test system: PRKD1

Q: How did the pKd turn out when Cc1cccc(-c2nc(Nc3ccc4[nH]ncc4c3)c3ccccc3n2)n1 [GW857175] was run?
A: 7.72

Q: With Cc1cccc(-c2nc(Nc3ccncc3)c3ccccc3n2)n1 [GW855857] as the molecule, how does the pKd read?
A: 8.01

Q: COc1ccc2nc(-c3cccc(C)n3)nc(Nc3ccncc3)c2c1 [GSK204919] was tested. Which pKd did it give?
A: 7.29

Q: With Cc1cccc(-c2cc(Nc3ccncc3)c3ccccc3n2)n1 [GSK223675] as the molecule, how does the pKd read?
A: 7.00

Test system: PRKD2

Q: Cc1cccc(-c2nc(C)cc(Nc3ccncc3)n2)n1 [GSK257997] was tested. Which pKd did it give?
A: 5.96

Q: How did the pKd turn out when Cc1cccc(-c2nc(Nc3ccc4[nH]ncc4c3)c3ccccc3n2)n1 [GW857175] was run?
A: 7.82

Q: With Cc1cccc(-c2nc(Nc3ccncc3)c3ccccc3n2)n1 [GW855857] as the molecule, how does the pKd read?
A: 7.77

Q: With COc1ccc2nc(-c3cccc(C)n3)nc(Nc3ccncc3)c2c1 [GSK204919] as the molecule, how does the pKd read?
A: 7.47

Q: How did the pKd turn out when COc1ccc(Nc2nccc(NCCNC(=O)Nc3ccccc3F)n2)cc1 [GSK1379901] was run?
A: < 5.00

Q: Cc1cccc(-c2cc(Nc3ccncc3)c3ccccc3n2)n1 [GSK223675] was tested. Which pKd did it give?
A: 6.52

Test system: PRKD3

Q: How did the pKd turn out when Cc1cccc(-c2nc(C)cc(Nc3ccncc3)n2)n1 [GSK257997] was run?
A: 6.00

Q: With Cc1cccc(-c2nc(Nc3cccc(C(N)=O)c3)c3ccccc3n2)n1 [GW876019] as the molecule, how does the pKd read?
A: 6.09

Q: Cc1cccc(-c2nc(Nc3ccc4[nH]ncc4c3)c3ccccc3n2)n1 [GW857175] was tested. Which pKd did it give?
A: 7.96

Q: With COc1ccc2nc(-c3cccc(C)n3)nc(Nc3ccncc3)c2c1 [GSK204919] as the molecule, how does the pKd read?
A: 6.31

Q: How did the pKd turn out when Cc1cccc(-c2cc(Nc3ccncc3)c3ccccc3n2)n1 [GSK223675] was run?
A: 6.68

Test system: PRKX

Q: With CC1=C(C(=O)Nc2cc3cn[nH]c3cc2F)C(c2ccc(C(F)(F)F)cc2)CC(=O)N1 (centres unmarked) [GSK429286] as the molecule, how does the pKd read?
A: 6.46

Q: With Cc1ccc(NC(=O)Nc2cccc(Cl)c2)cc1-c1ccc(C(=O)Nc2ccncc2)cc1 [GSK1398468] as the molecule, how does the pKd read?
A: 5.13

Q: CCn1c(-c2ccccn2)nc2cnccc21 [SB-736398] was tested. Which pKd did it give?
A: < 5.00

Test system: RAF1

Q: With Cc1cccc(-c2nc(C)cc(Nc3ccncc3)n2)n1 [GSK257997] as the molecule, how does the pKd read?
A: < 5.00

Q: Cl.O=C(Nc1cccc(-c2nn3ncccc3c2-c2ccnc(Nc3cccnc3)n2)c1)c1c(F)cccc1F [GSK312879] was tested. Which pKd did it give?
A: 6.37

Q: With COC(=O)c1c(-c2ccccc2)c2cc(C(=O)O)ccc2c(=O)n1Cc1ccccc1 as the molecule, how does the pKd read?
A: 6.77

Q: With COC(=O)c1c(-c2ccccc2)c2cc(OC)ccc2c(=O)n1Cc1ccccc1 as the molecule, how does the pKd read?
A: 6.41

Q: Cc1ccc(NC(=O)Nc2cccc(Cl)c2)cc1-c1ccc(C(=O)Nc2ccncc2)cc1 [GSK1398468] was tested. Which pKd did it give?
A: 6.74

Q: With Cc1ccc(NC(=O)Nc2cc(C(C)(C)C)nn2-c2ccccc2)cc1 [GSK1014915] as the molecule, how does the pKd read?
A: 6.57

Q: With CN(C)CCN(C)C(=O)c1cc(-c2ccncc2)c(-c2ccc(Cl)c(O)c2)o1.Cl.Cl [SB-710397] as the molecule, how does the pKd read?
A: 6.19

Q: With Cc1cccc(-c2nc(-c3ccc(S(C)(=O)=O)cc3)sc2-c2ccnc(NCCc3ccccc3)c2)c1 as the molecule, how does the pKd read?
A: 6.82

Q: With CC(=O)Nc1nc2cnc(Nc3cc(NC(=O)c4cccc(CCC#N)c4)ccc3C)nc2s1 as the molecule, how does the pKd read?
A: < 5.00

Test system: RIOK2

Q: O=S(=O)(c1ccc(-c2ccnc3[nH]ccc23)cc1)N1CCCC1 [GSK846226] was tested. Which pKd did it give?
A: 6.02

Q: Clc1cc(Cl)cc(Nc2ccnc(Nc3cc(Cl)cc(Cl)c3)n2)c1 [GSK175726] was tested. Which pKd did it give?
A: 6.82

Q: How did the pKd turn out when Cc1cc(-c2ccc3c(c2)CC[C@@H](N[C@@H](C)c2ccccc2)C3)cnc1N.Cl [GW412617] was run?
A: 6.19

Test system: RIOK3

Q: With COc1cccc(-c2cc(-c3c[nH]nc3-c3ccccn3)ccn2)c1 [GW680338] as the molecule, how does the pKd read?
A: 5.02

Q: O=S(=O)(c1ccc(-c2ccnc3[nH]ccc23)cc1)N1CCCC1 [GSK846226] was tested. Which pKd did it give?
A: 6.27

Q: How did the pKd turn out when Cc1ccc(C(=O)Nc2ccc(Nc3ccnc4cc(-c5ccccn5)ccc34)cc2O)cc1.Cl [GW440146] was run?
A: < 5.00

Q: How did the pKd turn out when COc1cc2ncn(-c3cc(OCC4CCCO4)c(C(N)=O)s3)c2cc1OC (centres unmarked) [GSK204607] was run?
A: 6.17

Test system: ROCK1

Q: With CC1=C(C(=O)Nc2cc3cn[nH]c3cc2F)C(c2ccc(C(F)(F)F)cc2)CC(=O)N1 (centres unmarked) [GSK429286] as the molecule, how does the pKd read?
A: 8.57

Q: With O=S(=O)(c1ccc(-c2ccnc3[nH]ccc23)cc1)N1CCCC1 [GSK846226] as the molecule, how does the pKd read?
A: 6.48

Q: How did the pKd turn out when CSc1nn2c(=O)cc(N3CCOCC3)nc2n1Cc1cccc(C(F)(F)F)c1C [GSK2363608] was run?
A: 7.34
